Test results from paper PMC7862700, “An all-to-all approach to the identification of sequence-specific readers for epigenetic DNA modifications on cytosine”.

Tests used:
Test in all cases: DAPPL (digital affinity profiling via proximity ligation, sequencing); 10 mM Tris-HCl pH 7.5, 50 mM NaCl, 1 mM DTT, 4% glycerol, room temperature, 30 min; GST-TFs on glutathione beads, 16-mer random dsDNA library, 0.1% formaldehyde crosslink after washing; high values mean tight binding
Conditions in all cases: protein: recombinant; tags: N-terminal GST; dsDNA, one strand shown
FLI1 = biological target: T1, FLI1 (Homo sapiens, UniProt Q01543 1-452)
T1 sequence: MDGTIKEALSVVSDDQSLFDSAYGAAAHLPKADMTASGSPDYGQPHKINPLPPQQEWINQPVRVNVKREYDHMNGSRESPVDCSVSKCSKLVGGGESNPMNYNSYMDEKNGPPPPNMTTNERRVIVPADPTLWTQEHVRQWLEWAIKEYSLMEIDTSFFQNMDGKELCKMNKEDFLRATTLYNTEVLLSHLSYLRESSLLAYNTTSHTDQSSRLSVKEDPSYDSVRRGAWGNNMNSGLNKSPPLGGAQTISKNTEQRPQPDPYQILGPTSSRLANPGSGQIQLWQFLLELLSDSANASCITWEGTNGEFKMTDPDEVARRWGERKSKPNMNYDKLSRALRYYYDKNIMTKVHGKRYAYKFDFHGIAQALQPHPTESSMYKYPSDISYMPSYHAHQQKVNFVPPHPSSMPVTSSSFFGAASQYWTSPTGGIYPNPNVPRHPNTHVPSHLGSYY
In short: (§1)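 Yeast served to express human transcription factors as GST fusions, which were then captured on glutathione beads and labelled with DNA barcodes. Pooled with a tag-only sample, they were incubated with 200 nmole of a 16-mer random double-stranded DNA library for 30 min at room temperature in Tris/NaCl/DTT/glycerol buffer, washed, crosslinked with 0.1% formaldehyde, ligated by proximity, amplified by PCR and sequenced. Dividing each hexamer's read frequency for a factor by its frequency for the tag-only sample gives the binding signal.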

ELK1 = biological target: T2, ELK1 (Homo sapiens, UniProt P19419 1-428)
T2 sequence: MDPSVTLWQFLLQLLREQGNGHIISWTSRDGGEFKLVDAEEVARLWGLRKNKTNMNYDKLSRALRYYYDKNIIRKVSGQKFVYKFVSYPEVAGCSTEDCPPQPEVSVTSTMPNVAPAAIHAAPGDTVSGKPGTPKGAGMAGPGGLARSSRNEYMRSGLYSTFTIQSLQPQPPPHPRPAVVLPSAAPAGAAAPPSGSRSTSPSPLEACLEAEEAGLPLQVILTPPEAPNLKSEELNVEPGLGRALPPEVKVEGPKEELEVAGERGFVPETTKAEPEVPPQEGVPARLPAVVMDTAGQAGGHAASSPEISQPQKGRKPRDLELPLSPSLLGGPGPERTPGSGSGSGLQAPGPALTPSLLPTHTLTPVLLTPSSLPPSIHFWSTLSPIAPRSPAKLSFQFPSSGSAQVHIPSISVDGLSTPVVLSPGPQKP
In short: as §1

GABPA = biological target: T3, GABPA (Homo sapiens, UniProt Q06546 1-454)
T3 sequence: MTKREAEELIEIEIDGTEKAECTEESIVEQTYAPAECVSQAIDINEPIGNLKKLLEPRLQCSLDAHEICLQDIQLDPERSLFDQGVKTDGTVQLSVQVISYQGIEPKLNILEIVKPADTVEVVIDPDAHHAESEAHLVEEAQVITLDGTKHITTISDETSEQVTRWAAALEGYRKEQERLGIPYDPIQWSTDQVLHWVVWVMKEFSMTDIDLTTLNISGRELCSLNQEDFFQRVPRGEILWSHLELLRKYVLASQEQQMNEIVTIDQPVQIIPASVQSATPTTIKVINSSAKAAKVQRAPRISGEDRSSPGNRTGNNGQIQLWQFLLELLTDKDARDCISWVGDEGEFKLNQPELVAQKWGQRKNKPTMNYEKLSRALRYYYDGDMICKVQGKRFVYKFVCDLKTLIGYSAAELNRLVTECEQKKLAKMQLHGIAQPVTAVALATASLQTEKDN
In short: as §1

ERG = biological target: T4, ERG (Homo sapiens, UniProt P11308 1-479)
T4 sequence: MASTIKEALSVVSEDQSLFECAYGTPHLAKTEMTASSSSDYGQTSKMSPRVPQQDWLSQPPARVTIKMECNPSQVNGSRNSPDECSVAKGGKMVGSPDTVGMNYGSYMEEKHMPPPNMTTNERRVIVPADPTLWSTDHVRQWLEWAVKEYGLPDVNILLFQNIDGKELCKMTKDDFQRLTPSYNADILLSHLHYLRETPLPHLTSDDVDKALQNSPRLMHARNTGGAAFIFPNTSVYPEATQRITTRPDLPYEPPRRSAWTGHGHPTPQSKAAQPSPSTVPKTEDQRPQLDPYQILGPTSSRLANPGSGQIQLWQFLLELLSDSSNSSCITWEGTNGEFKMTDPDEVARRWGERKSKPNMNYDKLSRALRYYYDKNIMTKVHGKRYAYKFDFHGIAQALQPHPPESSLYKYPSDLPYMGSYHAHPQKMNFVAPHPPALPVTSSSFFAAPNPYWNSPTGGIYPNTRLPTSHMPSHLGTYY
In short: as §1

ELF1 = ELF1 (Homo sapiens, UniProt P32519 1-619)
In short: as §1

EHF = biological target: T5, EHF (Homo sapiens, UniProt Q9NZC4 1-300)
T5 sequence: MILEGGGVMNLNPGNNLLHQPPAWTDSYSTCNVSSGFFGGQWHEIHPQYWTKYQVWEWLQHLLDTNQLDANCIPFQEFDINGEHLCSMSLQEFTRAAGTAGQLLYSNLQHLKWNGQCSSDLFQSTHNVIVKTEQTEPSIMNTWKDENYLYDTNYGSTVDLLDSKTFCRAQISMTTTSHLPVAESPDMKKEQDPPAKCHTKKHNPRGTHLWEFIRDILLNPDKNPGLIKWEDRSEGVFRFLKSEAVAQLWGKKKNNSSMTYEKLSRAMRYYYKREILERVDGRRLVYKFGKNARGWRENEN
In short: as §1

SPI1 = SPI1 (Homo sapiens, UniProt P17947 1-270)
In short: as §1

SPIB = SPIB (Homo sapiens, UniProt Q01892 1-262)
In short: as §1

ELK3 = biological target: T6, ELK3 (Homo sapiens, UniProt P41970 1-407)
T6 sequence: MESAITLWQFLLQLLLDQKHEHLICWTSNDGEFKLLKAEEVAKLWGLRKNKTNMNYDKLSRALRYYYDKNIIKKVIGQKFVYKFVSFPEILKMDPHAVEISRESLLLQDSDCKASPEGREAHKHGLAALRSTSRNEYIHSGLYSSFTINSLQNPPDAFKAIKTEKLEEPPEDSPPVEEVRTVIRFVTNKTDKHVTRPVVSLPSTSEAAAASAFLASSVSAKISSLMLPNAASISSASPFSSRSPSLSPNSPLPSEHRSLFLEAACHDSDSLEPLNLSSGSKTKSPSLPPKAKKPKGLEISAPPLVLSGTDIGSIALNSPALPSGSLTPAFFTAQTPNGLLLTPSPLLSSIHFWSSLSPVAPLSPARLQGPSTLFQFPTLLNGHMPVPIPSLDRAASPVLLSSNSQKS
In short: as §1

FEV = biological target: T7, FEV (Homo sapiens, UniProt Q99581 1-238)
T7 sequence: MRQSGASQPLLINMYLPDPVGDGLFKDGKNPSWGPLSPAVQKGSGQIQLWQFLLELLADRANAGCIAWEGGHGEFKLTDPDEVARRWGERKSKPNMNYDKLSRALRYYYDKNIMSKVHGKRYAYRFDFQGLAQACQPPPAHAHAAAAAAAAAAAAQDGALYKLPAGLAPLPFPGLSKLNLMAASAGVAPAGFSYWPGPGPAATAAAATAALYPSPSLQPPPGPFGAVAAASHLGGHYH
In short: as §1

ETV5 = ETV5 (Homo sapiens, UniProt P41161 1-510)
In short: as §1

SPIC = biological target: T8, SPIC (Homo sapiens, UniProt Q8N5J4 1-248)
T8 sequence: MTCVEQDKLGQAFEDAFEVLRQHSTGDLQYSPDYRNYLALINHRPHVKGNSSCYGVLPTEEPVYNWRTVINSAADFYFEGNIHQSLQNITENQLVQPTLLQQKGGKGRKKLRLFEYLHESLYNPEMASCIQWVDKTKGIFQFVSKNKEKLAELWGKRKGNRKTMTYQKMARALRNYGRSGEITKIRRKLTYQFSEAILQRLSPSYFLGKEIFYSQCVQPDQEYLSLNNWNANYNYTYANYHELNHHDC
In short: as §1

ELF4 = ELF4 (Homo sapiens, UniProt Q99607 1-663)
In short: as §1

ELK4 = biological target: T9, ELK4 (Homo sapiens, UniProt P28324-2 1-405)
T9 sequence: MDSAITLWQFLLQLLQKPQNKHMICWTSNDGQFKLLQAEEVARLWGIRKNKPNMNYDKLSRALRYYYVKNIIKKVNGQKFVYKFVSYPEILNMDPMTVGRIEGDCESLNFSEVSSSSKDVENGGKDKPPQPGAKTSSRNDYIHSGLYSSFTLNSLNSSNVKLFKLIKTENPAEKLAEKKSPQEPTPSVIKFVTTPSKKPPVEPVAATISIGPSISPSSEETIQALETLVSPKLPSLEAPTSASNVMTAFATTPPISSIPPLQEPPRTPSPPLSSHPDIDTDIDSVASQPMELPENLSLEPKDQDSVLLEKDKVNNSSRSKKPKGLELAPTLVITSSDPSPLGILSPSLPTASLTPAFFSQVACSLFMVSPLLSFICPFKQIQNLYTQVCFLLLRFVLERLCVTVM
In short: as §1

ETV2 = biological target: T10, ETV2 (Homo sapiens, UniProt O00321 1-342)
T10 sequence: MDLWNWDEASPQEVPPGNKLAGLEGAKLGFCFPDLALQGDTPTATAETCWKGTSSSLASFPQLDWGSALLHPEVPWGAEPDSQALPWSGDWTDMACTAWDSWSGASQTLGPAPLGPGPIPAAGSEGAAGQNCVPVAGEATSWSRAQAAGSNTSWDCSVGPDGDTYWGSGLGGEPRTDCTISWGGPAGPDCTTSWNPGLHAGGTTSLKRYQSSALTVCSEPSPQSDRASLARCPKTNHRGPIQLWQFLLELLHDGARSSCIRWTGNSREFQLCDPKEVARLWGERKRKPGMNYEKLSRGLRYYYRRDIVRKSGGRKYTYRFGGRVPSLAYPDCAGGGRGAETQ
In short: as §1

ELF3 = biological target: T11, ELF3 (Homo sapiens, UniProt P78545 1-371)
T11 sequence: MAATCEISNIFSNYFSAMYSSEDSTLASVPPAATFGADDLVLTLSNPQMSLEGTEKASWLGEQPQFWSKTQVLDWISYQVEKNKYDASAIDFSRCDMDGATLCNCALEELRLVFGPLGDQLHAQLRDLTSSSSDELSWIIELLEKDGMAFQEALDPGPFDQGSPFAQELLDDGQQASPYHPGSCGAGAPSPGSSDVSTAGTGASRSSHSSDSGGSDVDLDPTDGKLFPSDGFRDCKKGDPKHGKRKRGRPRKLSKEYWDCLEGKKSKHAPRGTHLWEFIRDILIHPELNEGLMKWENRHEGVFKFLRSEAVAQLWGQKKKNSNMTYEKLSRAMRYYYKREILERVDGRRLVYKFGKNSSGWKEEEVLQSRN
In short: as §1

ETV1 = ETV1 (Homo sapiens, UniProt P50549 1-477)
In short: as §1

Sequence of ELF4 (Q99607 whole entry): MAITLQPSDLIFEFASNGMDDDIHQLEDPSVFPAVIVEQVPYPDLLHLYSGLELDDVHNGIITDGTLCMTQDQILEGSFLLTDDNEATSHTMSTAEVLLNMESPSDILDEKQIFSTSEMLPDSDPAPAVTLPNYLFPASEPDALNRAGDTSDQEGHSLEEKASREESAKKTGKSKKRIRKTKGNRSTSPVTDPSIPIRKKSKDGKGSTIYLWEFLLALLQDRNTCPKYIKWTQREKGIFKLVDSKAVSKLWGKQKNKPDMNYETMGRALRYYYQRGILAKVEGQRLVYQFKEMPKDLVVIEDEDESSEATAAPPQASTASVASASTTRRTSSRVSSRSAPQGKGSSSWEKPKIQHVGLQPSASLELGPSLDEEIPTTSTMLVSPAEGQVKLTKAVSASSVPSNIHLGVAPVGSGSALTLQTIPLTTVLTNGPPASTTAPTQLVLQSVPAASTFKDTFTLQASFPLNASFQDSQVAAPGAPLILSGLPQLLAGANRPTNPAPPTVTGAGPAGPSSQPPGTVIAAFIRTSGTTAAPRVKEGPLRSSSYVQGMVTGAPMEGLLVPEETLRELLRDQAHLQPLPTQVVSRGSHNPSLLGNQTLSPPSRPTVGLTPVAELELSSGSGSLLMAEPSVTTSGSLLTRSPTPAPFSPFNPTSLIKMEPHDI
Sequence of ETV1 (P50549 whole entry): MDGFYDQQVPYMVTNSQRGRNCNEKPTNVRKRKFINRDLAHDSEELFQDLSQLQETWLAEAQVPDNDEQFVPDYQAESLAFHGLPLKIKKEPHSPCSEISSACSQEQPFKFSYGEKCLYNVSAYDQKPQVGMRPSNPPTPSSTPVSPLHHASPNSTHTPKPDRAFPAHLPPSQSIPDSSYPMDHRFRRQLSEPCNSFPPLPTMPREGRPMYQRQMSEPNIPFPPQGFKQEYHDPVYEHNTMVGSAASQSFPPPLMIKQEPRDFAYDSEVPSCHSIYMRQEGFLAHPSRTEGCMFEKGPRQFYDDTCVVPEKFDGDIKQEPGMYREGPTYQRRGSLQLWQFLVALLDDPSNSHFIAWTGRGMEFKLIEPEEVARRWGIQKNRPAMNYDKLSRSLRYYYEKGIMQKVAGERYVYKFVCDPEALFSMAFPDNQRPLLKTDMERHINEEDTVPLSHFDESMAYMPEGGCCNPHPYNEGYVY
Sequence of SPIB (Q01892 whole entry): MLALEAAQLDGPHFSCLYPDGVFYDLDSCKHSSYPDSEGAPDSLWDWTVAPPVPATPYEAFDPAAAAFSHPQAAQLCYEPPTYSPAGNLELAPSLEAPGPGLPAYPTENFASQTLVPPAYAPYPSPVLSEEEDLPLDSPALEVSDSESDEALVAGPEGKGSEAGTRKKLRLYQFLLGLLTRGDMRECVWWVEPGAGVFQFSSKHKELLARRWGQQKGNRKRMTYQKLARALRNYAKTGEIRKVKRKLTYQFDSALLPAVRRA
Sequence of ETV5 (P41161 whole entry): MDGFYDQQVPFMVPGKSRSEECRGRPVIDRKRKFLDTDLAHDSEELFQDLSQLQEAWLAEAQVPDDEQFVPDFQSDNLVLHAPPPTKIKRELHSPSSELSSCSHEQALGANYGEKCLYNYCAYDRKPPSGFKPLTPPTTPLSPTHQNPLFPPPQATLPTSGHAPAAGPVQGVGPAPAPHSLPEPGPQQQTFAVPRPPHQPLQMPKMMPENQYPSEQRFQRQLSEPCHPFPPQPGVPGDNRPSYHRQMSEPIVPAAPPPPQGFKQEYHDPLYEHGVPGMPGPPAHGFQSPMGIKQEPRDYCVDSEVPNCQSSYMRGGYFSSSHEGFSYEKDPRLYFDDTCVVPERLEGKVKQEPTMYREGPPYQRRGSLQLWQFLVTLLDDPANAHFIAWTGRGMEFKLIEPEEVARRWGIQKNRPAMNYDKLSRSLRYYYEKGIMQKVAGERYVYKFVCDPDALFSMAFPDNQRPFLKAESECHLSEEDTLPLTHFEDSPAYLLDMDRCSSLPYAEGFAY
Sequence of ELF1 (P32519 whole entry): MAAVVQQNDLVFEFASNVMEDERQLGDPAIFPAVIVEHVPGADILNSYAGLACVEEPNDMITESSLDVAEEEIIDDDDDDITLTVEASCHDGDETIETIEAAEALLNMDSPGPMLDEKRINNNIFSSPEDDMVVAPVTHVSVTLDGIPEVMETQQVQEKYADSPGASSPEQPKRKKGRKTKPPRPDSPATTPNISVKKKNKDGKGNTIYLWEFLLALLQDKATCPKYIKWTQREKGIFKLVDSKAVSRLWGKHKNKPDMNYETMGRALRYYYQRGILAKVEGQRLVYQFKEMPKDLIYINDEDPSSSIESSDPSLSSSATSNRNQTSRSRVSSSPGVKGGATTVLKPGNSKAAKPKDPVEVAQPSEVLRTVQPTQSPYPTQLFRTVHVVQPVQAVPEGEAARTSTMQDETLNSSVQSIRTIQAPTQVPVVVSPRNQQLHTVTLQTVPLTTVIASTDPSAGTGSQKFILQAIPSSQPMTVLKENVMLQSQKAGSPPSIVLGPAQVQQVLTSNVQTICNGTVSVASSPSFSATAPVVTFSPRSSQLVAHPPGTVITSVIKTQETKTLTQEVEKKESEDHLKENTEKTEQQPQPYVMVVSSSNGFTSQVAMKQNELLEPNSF

Sequence	binding signal (FLI1)	binding signal (ELK1)	binding signal (GABPA)	binding signal (ERG)	binding signal (ELF1)	binding signal (EHF)	binding signal (SPI1)	binding signal (SPIB)	binding signal (ELK3)	binding signal (FEV)	binding signal (ETV5)	binding signal (SPIC)	binding signal (ELF4)	binding signal (ELK4)	binding signal (ETV2)	binding signal (ELF3)	binding signal (ETV1)
CGCCCC	1.12 fold enrichment (6-mer frequency, TF over GST control)	1.17 fold enrichment (6-mer frequency, TF over GST control)	1.11 fold enrichment (6-mer frequency, TF over GST control)	1.14 fold enrichment (6-mer frequency, TF over GST control)	1.22 fold enrichment (6-mer frequency, TF over GST control)	1.19 fold enrichment (6-mer frequency, TF over GST control)	1.18 fold enrichment (6-mer frequency, TF over GST control)	1.1 fold enrichment (6-mer frequency, TF over GST control)	1.18 fold enrichment (6-mer frequency, TF over GST control)	1.21 fold enrichment (6-mer frequency, TF over GST control)	1.23 fold enrichment (6-mer frequency, TF over GST control)	1.24 fold enrichment (6-mer frequency, TF over GST control)	1.28 fold enrichment (6-mer frequency, TF over GST control)	1.06 fold enrichment (6-mer frequency, TF over GST control)	1.02 fold enrichment (6-mer frequency, TF over GST control)	1.09 fold enrichment (6-mer frequency, TF over GST control)	1.25 fold enrichment (6-mer frequency, TF over GST control)
GTTATG	1.07 fold enrichment (6-mer frequency, TF over GST control)	1.17 fold enrichment (6-mer frequency, TF over GST control)	1.16 fold enrichment (6-mer frequency, TF over GST control)	1.19 fold enrichment (6-mer frequency, TF over GST control)	1.12 fold enrichment (6-mer frequency, TF over GST control)	1.2 fold enrichment (6-mer frequency, TF over GST control)	1.18 fold enrichment (6-mer frequency, TF over GST control)	1.12 fold enrichment (6-mer frequency, TF over GST control)	1.06 fold enrichment (6-mer frequency, TF over GST control)	1.03 fold enrichment (6-mer frequency, TF over GST control)	1.14 fold enrichment (6-mer frequency, TF over GST control)	1.23 fold enrichment (6-mer frequency, TF over GST control)	1.1 fold enrichment (6-mer frequency, TF over GST control)	1.23 fold enrichment (6-mer frequency, TF over GST control)	1.14 fold enrichment (6-mer frequency, TF over GST control)	1.25 fold enrichment (6-mer frequency, TF over GST control)	1.14 fold enrichment (6-mer frequency, TF over GST control)
